The list is not random: actives were taken first. Their share in the collection is about 12%.
NS1 function inh – influenza NS1 inhibition | Potency, µM (doses to about 46.1 µM), for the others: at the highest dose activity, positive = more growth | hit rate 0.4% among 270,000; calls by dose curve; note: actives are rising curves; nearly all actives have a fitted effect of over 50% in size
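Recovery from NS1-induced slow growth read by OD600 in budding yeast switched to galactose assay medium (pH 6.0, -URA) at 1:100 dilution. Compound 23 nl per well; the matching strain lacking NS1 serves as control.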
SARS PLP yeast – inhibitors of SARS-CoV papain-like protease in yeast. hit rate 0.19% among 330,000. Potency, µM (highest dose often 32.9 µM), for inactives: top-dose activity, positive = growth rescue, hits mostly activators. S. cerevisiae expressing SARS-CoV PLpro, growth rescue; calls by dose curve; note: 0% is about no effect; nearly all actives have a fitted effect of over 55% in size
Pf growth 48h – inhibits P. falciparum growth in the first generation, 48 h; P. falciparum luciferase growth in erythrocytes, 48 h; Potency, µM (titrated, usually from 28.7 µM), for the others: at the highest dose activity change, negative = inhibition, hits mostly inhibitors; hit rate 5.9% among 310,000; AID 504832; note: % is set by controls: 0 for no effect and ±100 for the full control effect
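Luciferase-expressing parasites in RBCs, 2% Hct / 0.1% parasitemia final; RPMI 1640 + 0.5% Albumax; 37 C, 5% CO2, one generation; luminescence read-out, lower signal = inhibition.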
HCV inhibitor – inhibitors of hepatitis C virus infection; Potency, µM (highest dose often 41.8 µM), for the others: top-dose activity change, negative = inhibition, most hits filed as inhibitors; hit rate 3.4% among 340,000; Huh7.5.1 HCVcc-Cre infection, luciferase reporter, 44 h; AID 651820; note: % is set by controls: 0 for no effect and ±100 for the full control effect
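HCVcc-Cre virus at an moi near 0.5 was added right after compound to cells cultured 4 h from seeding (1,000 cells/well). Luciferase activity was determined 44 h later, 15 min after substrate addition at RT.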
AMA1-RON2 inh – AMA1-RON2 (P. falciparum) interaction inhibition; Potency, µM (highest dose often 58.2 µM), for the others: at the highest dose activity change, negative = inhibition, actives largely listed as inhibitors; hit rate 0.2% among 360,000; AlphaScreen AMA1-biotinylated RON2 peptide binding;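 note: 0% = vehicle wells and -100% = peptide control; nearly all actives have a fitted effect of over 45% in size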
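AMA1 (3D7) with his tag at 25 nM final met compounds first, then biotinylated RON2 peptide at 25 nM; detection used donor plus acceptor beads, 10 µg/mL apiece, read by AlphaScreen after 30 min at room temperature.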
Pf growth 96h – inhibits malaria parasite growth, 96 h. P. falciparum luciferase reporter growth, 96 h. Potency, µM (highest dose often 28.7 µM), for inactives: at the top dose activity change, negative = inhibition, hits mostly inhibitors. hit rate 6.9% among 320,000; note: % is set by controls: 0 for no effect and ±100 for the full control effect
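Luminescence readout: decreased luciferase signal marks inhibited growth of reporter-expressing P. falciparum in infected red cells (2% hematocrit, 0.05% parasitemia final), exposed to compound two generations (96 h, 37 C, 5% CO2).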
Starred values were filed as active, the others as inactive; u = inconclusive; x = not tested or not shown; [ ] = another dose, or the depositor's remark. Unless noted, calls come from the whole dose curve; as a rule, active = well fitted curve in the direction sought with a large enough effect; inconclusive = small, poorly fitted or top-dose-only effect, or another doubt; inactive = no such curve, though single readings can be large; an effect the other way counts as inactive or inconclusive. Potency is the fitted concentration of half-maximal effect.

SMILES	NS1 function inh	SARS PLP yeast	Pf growth 48h	HCV inhibitor	AMA1-RON2 inh	Pf growth 96h
COc1cccc(CNC(=O)CCC2CCCN(C3CCOCC3)C2)c1 (configuration not stated)	-2%	-1%	96%	8%	1%	u
COc1cc2c(cc1OC)n(CC(=O)NC1CCCCCC1)n1c(C)cc(=O)nc21	1%	-4%	19%	-1%	-5%	5.9µM*
C=C(C)COc1ccc(-c2nc(N)ncc2-c2ccc(OC)cc2)c(O)c1	-48%	-4%	u	u	x	-6%
O=C(O)/C=C/C(=O)Nc1ccccc1-c1ccccc1NC(=O)/C=C/C(=O)O	11%	1%	0%	26%	0%	u
O=C1NC[C@H](Cc2ccccc2)N(C[C@@H]2CCCN2C[C@H](Cc2ccccc2)N2C[C@H](Cc3ccc(O)cc3)N(CCc3ccccc3)C(=O)C2=O)C1=O	x	x	x	x	0%	x
Cc1ccc(NC(=O)COC(=O)C2=NNC(=O)CC2)c(Br)c1	x	1%	x	-30%	0%	x
CN(C)/C=C/c1c([N+](=O)[O-])c2ccc(O)cc2n1-c1ccccc1	3%	3%	u	u	-15%	10µM*
Cc1cccc(C(C(=O)NC2CCCC2)N(C(=O)c2csnn2)C2CC2)c1 (configuration not stated)	-5%	1%	0%	-1%	0%	-28%
Cc1cc(C)cc(NC(=O)[C@H](Cc2c[nH]c3ccccc23)NC(=O)[C@@H]2Cc3ccccc3CN2)c1	2%	-7%	9.3µM*	u	40%	u
Cc1ccc(Cn2c(N/N=C/c3ccncc3)nc3c2c(=O)n(C)c(=O)n3C)cc1	-7%	0%	10µM*	u	31%	3.7µM*
C=CCOc1ccccc1CNCCc1ccc(S(N)(=O)=O)cc1	x	3%	2%	7%	1%	38%
COc1ccc(NC(=O)CC2C(=O)N(c3cccc(OC)c3)C(=O)N2CCC(C)C)cc1 (configuration not stated)	-6%	-11%	x	-22%	1%	12µM*
CC(NC(=O)COC(=O)c1ccc(N(C)C)cc1)c1ccccc1 (configuration not stated)	1%	-6%	12µM*	u	8%	9%
COC(=O)C1=C(c2cccc(C#N)c2)C[C@@H]2CC[C@H]1N2C(=O)NCCOc1ccccc1Cl	x	1%	13µM*	4%	-3%	u
CC(=O)c1ccc(NC(=O)CC23CC4CC(C2)CC(n2nnc(C)n2)(C4)C3)cc1	x	5%	u	2%	-1%	3%
CCC(=O)c1c[nH]c(C(=O)NCCCN2CCOCC2)c1	1%	7%	1%	12%	-10%	16%
CCCCNC(=O)CNC(=O)c1nn(-c2ccc(OC)c(Cl)c2)c(=O)c2ccccc12	2%	1%	x	-11%	9%	30%
CC(Sc1nc2ccccc2n1C)C(=O)NC(c1ccccc1)c1ccccc1 (configuration not stated)	-22%	-30%	9.3µM*	-19%	-5%	5.9µM*
S=C(NCc1cccnc1)NCc1cccnc1	x	1%	-7%	20%	10%	10µM*
COc1ccccc1-c1nnc(Nc2nc3c(OC)cccc3s2)o1	3%	-27%	u	u	30%	u
CC(=NNC(=S)N1CCN(c2ccccn2)CC1)c1nccs1	x	x	x	1.3µM*	-60%	x
CCc1ccc(CNCc2ccc(OCC(O)CN(C)Cc3ccccc3)cc2)nc1 (configuration not stated)	6%	0%	u	11µM*	60%	u
COc1cc(/C=N/N2C(C)CCCC2C)cc(OC)c1O (configuration not stated)	u	-1%	-19%	2%	-7%	-1%
C[C@]12CC[C@H](O)C[C@H]1CC[C@@H]1[C@@H]2C[C@@H](O)[C@]2(C)[C@@H](C3=CC(=O)OC3)CC[C@]12O	x	x	-5%	0.56µM*	5%	-7%
O=C(CCl)c1ccc2c(c1)CCN2C(=O)C1CC1	-45%	21%	-15%	x	x	10µM*
SMILES	NS1 function inh	SARS PLP yeast	Pf growth 48h	HCV inhibitor	AMA1-RON2 inh	Pf growth 96h
COc1cccc(N2CCN(c3ncnc4c3[nH]c3ccc(F)cc34)CC2C)c1 (configuration not stated)	-39%	-39%	u	1.6µM*	-22%	138%
Cc1cccc(-c2nc(CS(=O)CC(=O)N3CC(C)CC(C)C3)c(C)o2)c1 (configuration not stated)	-7%	1%	19%	-9%	6%	-5%
COc1ccc2[nH]c3c(c2c1)CCn1c-3nc2sc(C(=O)Nc3ccccc3)c(C)c2c1=O	12%	2%	27%	3%	x	2%
COc1cc(C(=O)NC2CCN(CC(=O)Nc3cccc(C)c3C)CC2)cc(OC)c1OC	-7%	-4%	5%	1%	19%	u
CC(C)(C)OC(=O)N1CCC(CNC(=O)c2ccc(F)cc2)CC1	-52%	2%	1.7µM*	0%	-5%	13%
Oc1ccc2ccccc2c1/C=N/Nc1ccccc1	-4%	-12%	-10%	-15%	-3%	u
C(=C/c1nccc2c1[nH]c1ccccc12)/c1ccc2c(c1)OCO2	-32%	-17%	2.9µM*	5%	20%	-4%
CNC(=O)[C@H](C)[C@@H]1C[C@@]1(C)[C@@H](NC(=O)OCc1ccccc1)c1ccccc1	-2%	-8%	13µM*	-3%[8.37 µM]	-9%	u
CCCN(C(=O)COC(=O)CNC(=O)c1ccc2ccccc2c1)c1c(N)n(Cc2ccccc2)c(=O)[nH]c1=O	x	-5%	28%	2%	-5%	30%
COC(=O)c1sccc1NC(=O)NC1CCCCC1	x	-6%	74%	-16%	-2%	-7%
C[n+]1ccccc1/C=C/c1ccccc1Cl	26%	-3%	1.5µM*	u	7%	u
COc1ccc(C(=O)c2ccccc2C(=O)c2ccccc2)cc1	x	x	x	-1%	13%	x
Cc1ccc(CN2CCC(C(=O)Nc3ccc(Oc4cccnc4)cc3)CC2)cc1	-6%	-3%	10µM*	x	-2%	-21%
COC(=O)C1=C(c2cccc(OCc3ccccc3)c2)C[C@@H]2CC[C@H]1N2C(=O)NCc1ccc(OC)c(OC)c1	x	-4%	u	u	-3%	u
